The whole screen tested about 5,500 compounds, of which about 2,000 (36%) were called active. Another 18% or so got no clear call; they are omitted. No stated cut-off is given here; in the data, active means normalized growth mostly below about 0.91 (no sharp cut-off); inconclusive means no clear call, values can overlap the other calls; inactive means mostly above about 0.92. Some of the results follow.
Experiment: chemical genetic growth profiling, strain panel (AID 1159580);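 further: tested at 20 µM; growth read once vehicle control cultures reached saturation at 30 °C; 1 = growth at the plate median or of vehicle wells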
Conditions: growth OD

Measured: normalized growth

NC1(C(=O)O)CCCC1
inactive: S. cerevisiae deletion strains, locus YJR075W, strain HOC1, stronger effect = lower value 0.997 | S. cerevisiae deletion strains, locus YKL009W, strain mrt4, stronger effect = lower value 0.993 | S. cerevisiae deletion strains, locus YKL068W, stronger effect = lower value 1 | S. cerevisiae deletion strains, locus YKL085W, strain MDH1 (second series), stronger effect = lower value 0.996 | S. cerevisiae deletion strains, locus YKL085W, strain MDH1, stronger effect = lower value 0.996 | S. cerevisiae deletion strains, locus YKL160W, strain elf1, stronger effect = lower value 1.02 | S. cerevisiae deletion strains, locus YKL190W, strain CNB1, stronger effect = lower value 1.01 | S. cerevisiae deletion strains, locus YKR001C, strain vps1, stronger effect = lower value 0.998 | S. cerevisiae deletion strains, locus YKR026C, strain gcn3, stronger effect = lower value 1.02 | S. cerevisiae deletion strains, locus YKR091W, strain srl3, stronger effect = lower value 1.01 | S. cerevisiae deletion strains, locus YLL001W, strain dnm1, stronger effect = lower value 1.03 | S. cerevisiae deletion strains, locus YLL026W, stronger effect = lower value 1.01 | S. cerevisiae deletion strains, locus YLL041C, strain sdh2, stronger effect = lower value 1.02 | S. cerevisiae deletion strains, locus YLR027C, strain aat2, stronger effect = lower value 1.02 | S. cerevisiae deletion strains, locus YLR039C, strain RIC1, stronger effect = lower value 0.971 | S. cerevisiae deletion strains, locus YLR058C, strain SHM2, stronger effect = lower value 1.01 | S. cerevisiae deletion strains, locus YLR102C, strain apc9, stronger effect = lower value 1 | S. cerevisiae deletion strains, locus YLR113W, strain HOG1, stronger effect = lower value 1.06 | S. cerevisiae deletion strains, locus YLR221C, strain rsa3, stronger effect = lower value 0.994 | S. cerevisiae deletion strains, locus YLR258W, strain gsy2, stronger effect = lower value 1.02 | S. cerevisiae deletion strains, locus YLR262C, strain YPT6 (second series), stronger effect = lower value 1.04 | S. cerevisiae deletion strains, locus YLR262C, strain YPT6, stronger effect = lower value 1.02 | S. cerevisiae deletion strains, locus YLR268W, strain sec22, stronger effect = lower value 1.01 | S. cerevisiae deletion strains, locus YLR320W, strain mms22, stronger effect = lower value 1.03 | S. cerevisiae deletion strains, locus YLR330W, strain CHS5, stronger effect = lower value 1 | S. cerevisiae deletion strains, locus YLR342W, strain FKS1 (second series), stronger effect = lower value 1 | S. cerevisiae deletion strains, locus YLR342W, strain FKS1, stronger effect = lower value 1.02 | S. cerevisiae deletion strains, locus YLR357W, strain rsc2, stronger effect = lower value 1.02 | S. cerevisiae deletion strains, locus YLR370C, strain arc18, stronger effect = lower value 1.02 | S. cerevisiae deletion strains, locus YLR371W, strain rom2, stronger effect = lower value 1 | S. cerevisiae deletion strains, locus YLR384C, strain iki3, stronger effect = lower value 1.02 | S. cerevisiae deletion strains, locus YLR418C, strain cdc73, stronger effect = lower value 0.992 | S. cerevisiae deletion strains, locus YML016C, strain PPZ1, stronger effect = lower value 1 | S. cerevisiae deletion strains, locus YML032C, strain rad52, stronger effect = lower value 0.995 | S. cerevisiae deletion strains, locus YML120C, strain ndi1, stronger effect = lower value 1.03 | S. cerevisiae deletion strains, locus YML124C, strain tub3, stronger effect = lower value 0.998 | S. cerevisiae deletion strains, locus YMR058W, strain fet3, stronger effect = lower value 1.02 | S. cerevisiae deletion strains, locus YMR078C, strain ctf18, stronger effect = lower value 0.998 | S. cerevisiae deletion strains, locus YMR125W, strain sto1, stronger effect = lower value 1.05 | S. cerevisiae deletion strains, locus YMR129W, stronger effect = lower value 1.02 | S. cerevisiae deletion strains, locus YMR205C, strain PFK2, stronger effect = lower value 1.03 | S. cerevisiae deletion strains, locus YMR223W, strain ubp8, stronger effect = lower value 1.01 | S. cerevisiae deletion strains, locus YMR231W, strain pep5, stronger effect = lower value 1.02 | S. cerevisiae deletion strains, locus YMR307W, strain GAS1, stronger effect = lower value 1.01 | S. cerevisiae deletion strains, locus YNL067W, strain RPL9B, stronger effect = lower value 1 | S. cerevisiae deletion strains, locus YNL071W, strain lat1, stronger effect = lower value 1.02 | S. cerevisiae deletion strains, locus YNL128W, strain TEP1, stronger effect = lower value 1.02 | S. cerevisiae deletion strains, locus YNL183C, strain NPR1, stronger effect = lower value 0.946 | S. cerevisiae deletion strains, locus YNL209W, strain ssb2, stronger effect = lower value 1.01 | S. cerevisiae deletion strains, locus YNL233W, strain BNI4, stronger effect = lower value 0.991 | S. cerevisiae deletion strains, locus YNL248C, strain rpa49, stronger effect = lower value 1 | S. cerevisiae deletion strains, locus YNL250W, strain rad50, stronger effect = lower value 1.02 | S. cerevisiae deletion strains, locus YNL271C, strain bni1, stronger effect = lower value 0.998 | S. cerevisiae deletion strains, locus YNL298W, strain CLA4, stronger effect = lower value 1.01 | S. cerevisiae deletion strains, locus YNL307C, strain MCK1, stronger effect = lower value 0.996 | S. cerevisiae deletion strains, locus YNL322C, strain KRE1 (second series), stronger effect = lower value 1.01 | S. cerevisiae deletion strains, locus YNL322C, strain KRE1, stronger effect = lower value 1.01 | S. cerevisiae deletion strains, locus YNR049C, strain mso1, stronger effect = lower value 1.01 | S. cerevisiae deletion strains, locus YNR052C, strain pop2, stronger effect = lower value 1.01 | S. cerevisiae deletion strains, locus YOL006C, strain TOP1, stronger effect = lower value 0.987 | S. cerevisiae deletion strains, locus YOL012C, strain htz1 0.665 | S. cerevisiae deletion strains, locus YOL147C, strain pex11, stronger effect = lower value 0.993 | S. cerevisiae deletion strains, locus YOR001W, strain rrp6, stronger effect = lower value 1.03 | S. cerevisiae deletion strains, locus YOR061W, strain CKA2, stronger effect = lower value 1.01 | S. cerevisiae deletion strains, locus YOR069W, strain VPS5, stronger effect = lower value 1.01 | S. cerevisiae deletion strains, locus YOR070C, strain gyp1, stronger effect = lower value 1.02 | S. cerevisiae deletion strains, locus YOR080W, strain dia2, stronger effect = lower value 1.02 | S. cerevisiae deletion strains, locus YOR083W, strain WHI5, stronger effect = lower value 1.03 | S. cerevisiae deletion strains, locus YOR106W, strain vam3, stronger effect = lower value 1.02 | S. cerevisiae deletion strains, locus YOR136W, strain idh2, stronger effect = lower value 0.998 | S. cerevisiae deletion strains, locus YOR144C, strain elg1, stronger effect = lower value 0.997 | S. cerevisiae deletion strains, locus YOR184W, strain ser1, stronger effect = lower value 0.996 | S. cerevisiae deletion strains, locus YOR231W, strain MKK1, stronger effect = lower value 1.04 | S. cerevisiae deletion strains, locus YOR265W, strain rbl2, stronger effect = lower value 1.01 | S. cerevisiae deletion strains, locus YOR270C, strain vph1, stronger effect = lower value 1.07 | S. cerevisiae deletion strains, locus YOR290C, strain snf2, stronger effect = lower value 1.02 | S. cerevisiae deletion strains, locus YOR316C, strain cot1, stronger effect = lower value 1 | S. cerevisiae deletion strains, locus YPL051W, strain arl3, stronger effect = lower value 1.03 | S. cerevisiae deletion strains, locus YPL055C, strain LGE1, stronger effect = lower value 1.03 | S. cerevisiae deletion strains, locus YPL078C, strain atp4, stronger effect = lower value 1.04 | S. cerevisiae deletion strains, locus YPL106C, strain sse1, stronger effect = lower value 1.02 | S. cerevisiae deletion strains, locus YPL240C, strain hsp82, stronger effect = lower value 1.01 | S. cerevisiae deletion strains, locus YPL256C, strain CLN2, stronger effect = lower value 1.04 | S. cerevisiae deletion strains, locus YPR119W, strain clb2, stronger effect = lower value 0.998 | S. cerevisiae deletion strains, locus YPR141C, strain kar3, stronger effect = lower value 0.991 | S. cerevisiae deletion strains, locus YPR163C, strain tif3, stronger effect = lower value 1 | S. cerevisiae deletion strains, locus YPR167C, strain met16, stronger effect = lower value 0.992 | S. cerevisiae deletion strains, strain wtn01, stronger effect = lower value 0.994 | S. cerevisiae strains, strain wild type, stronger effect = lower value 1.01

From PubChem BioAssay AID1159580 (chemical genetic matrix, 2015)
